# Laboratory results: PubChem BioAssay AID598 (SRMLSC, 2007)
# In all, about 85,000 compounds went through this assay and about 5,100 (6%) were called active. This excerpt belongs to a sample that is enriched for actives. Unmarked numbers belong to inactive results.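 The calls were made as follows: active = viability at or below 40%; inactive = viability above 40%.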
# Assay: proliferation blockers of H69AR lung cancer cells, primary screen, cell-based, human, 86K library (AID 598);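 also: multidrug resistant small cell line overexpressing MRP-1 efflux transporter; 100% = mean luminescence of untreated control wells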
# Conditions: H69AR lung tumor viability, ATP luminescence, 72 h; at 10 µM; active compounds read low
row,SMILES,viability
1,CCC(=NCCc1ccccc1)c1c(O)n(C2CCCCC2)c(=O)[nH]c1=O,25.3% (active)
2,Cc1ccc(Cn2c(C)c3cnn(CC(=O)N4CCC5(CC4)OCCO5)c(=O)c3c2C)cc1,37.9% (active)
3,CCC(=NCc1ccco1)c1c(O)n(Cc2ccccc2)c(=O)[nH]c1=O,71.1%
4,COc1ccc(-c2nc(CS(=O)CC(=O)N3CCC4(CC3)OCCO4)c(C)o2)cc1 (stereo not given),92.7%
5,Cn1c(O)c(C=NCCN2CCNCC2)c(=O)n(C)c1=O,93.2%
6,CCCCn1c(O)c(C(CC)=NCc2ccco2)c(=O)[nH]c1=O,76.8%
7,COc1ccc(CN2CCN(c3ccccc3F)CC2)c(OC)c1,78.7%
8,COc1ccc(CCn2c(O)c(C=NCCCn3ccnc3)c(=O)[nH]c2=O)cc1OC,87.2%
9,Cc1ccc(N(C)C(=O)Oc2cccc3ccc(C)nc23)cc1,90%
10,c1cc2c(cc1CCNC1CCCCCC1)OCO2,73.7%
11,CCOC(=O)c1c(N)n(CCN2CCOCC2)c2nc3ccccc3nc12,92.9%
12,CC(=O)c1c(O)n(C2CCCCCC2)c(=O)[nH]c1=O,88.7%
13,O=C(CCCn1c(=O)[nH]c2cc(Cl)ccc2c1=O)N1CCC2(CC1)OCCO2,82.2%
14,CCOc1ccc(CN(CCCl)CCCl)cc1C(=O)OC,54.1%
15,CC(=O)c1c(C)n(C(C)C)c2ccc(O)cc12,98.6%
16,COc1cc(Cn2c(N)c(C(=O)NCc3ccco3)c3nc4ccccc4nc32)cc(OC)c1OC,9.48% (active)
17,CCOC(=O)c1c(N)n(Cc2ccccc2)c2nc3ccccc3nc12,74.2%
18,CN(C)C(=O)NC(O)C(Cl)(Cl)Cl (stereo not given),103%
19,CCN(N=Nc1nonc1OC)c1nonc1OC,95.7%
20,CCCCCn1c(=O)c(C(=O)NCc2ccccn2)c(O)c2ccccc21,20.3% (active)
